Screen size: about 38,000 compounds; about 1,200 (3.2%) showed an effect of 50% or more. The median lay at about -58%. The full list was thinned out, with strong results kept by preference.
Each molecule was assayed on Plasmodium falciparum (assay: Calibr Malaria Delayed Death Assay SOP). Details: concentration 4.99e-06 (unit not given; other assays of the set use mol/L).
Format: functional, organism-based
Set-up: scale not given: in the data most compounds retested in dose-response had high values

| Compound | Percent Effect [%] |
| --- | --- |
| CSCCC(=O)N1CCCC1c1nnc2n1CCCCC2 (configuration not stated) | -119.3 |
| COc1ccc2c(ccn2CCC(=O)N[C@H](C(=O)O)C(C)C)c1 | -46.34 |
| Cn1ncc(C(=O)O)c1C(=O)Nc1nc2ccccc2s1 | -36.51 |
| Cc1ccccc1CNc1ccccc1OCC(=O)N1CCOCC1 | 13.74 |
| CNC(=O)N1CCCCC1c1nnc2n1CCCC2 (configuration not stated) | -92.12 |
| COc1ncc(C2(O)CCN(Cc3cc(F)cc(F)c3)CC2)c(OC)n1 | -99.52 |
| COc1cccc(CCC(=O)N2CCCCC2Cn2cccn2)c1 (configuration not stated) | -142.5 |
| O=C(NCCc1cc(F)ccc1F)NC(CO)c1ccccc1 (configuration not stated) | -122.1 |
| CC(C)(C(=O)NCCCC(N)=O)c1cccc(Br)c1 | -41.82 |
| CCSc1nnc([C@@H](N)CC(C)C)o1.Cl | -105.7 |
| Cn1cnc(C(=O)N2CC3(CCN(S(=O)(=O)c4ccccc4)C3)C2)c1 | 9.335 |
| CCOc1ccc(CN2CCNC(C(=O)NC3CC3)C2)cc1CO (configuration not stated) | -11.99 |
| Cc1ccc(NC(=O)CN2CCOCC2)c(F)c1 | -28.6 |
| CNS(=O)(=O)c1cccc(C(C)NCc2ccc(C)c(C)c2)c1 (configuration not stated) | 61.29 |
| COc1ccc(CN2C[C@@H](CN(C)C)[C@@H](CO)C2)c(Cl)c1OC | -21.55 |
| CC(C)CN1C(=O)C2(CCN(Cc3ccoc3)C2)c2ccccc21.O=C(O)C(F)(F)F (configuration not stated) | -29.95 |
| COCC(=O)N1CCC2(CCN(Cc3ccc(C)cc3)CC2)CC1.O=C(O)C(F)(F)F | -23.78 |
| CN(Cc1cccc(C#N)c1)Cn1nc(C(C)(C)C)ccc1=O | -75.82 |
| Cc1ccccc1N1CCN(c2nc(N(C)C)nc3c2CCNC3)CC1 | 36.34 |
| O=C(CCOc1cccc(F)c1)N1CCCC1Cn1cccn1 (configuration not stated) | -132.8 |
| Cc1nc(CN2CCN(CCCc3ccccc3)CC2)no1 | -34.84 |
| Fc1ccc(C2CCCCN2Cc2cc(-c3ccccn3)no2)cc1 (configuration not stated) | -40.19 |
| COc1cc(CN2CC(=O)N(c3ccc(C)cc3)CC2C)cc(OC)c1 (configuration not stated) | 43.44 |

| Compound | Percent Effect [%] |
| --- | --- |
| Cc1noc(C)c1CN1C[C@H](OCC2CC2)[C@H]2COC[C@H]21.O=C(O)C(F)(F)F | -59.49 |
| CC(=O)N1CCc2[nH]c(=O)ccc2C1 | -39.7 |
| O=C(c1cc(C2CC2)[nH]n1)N1CCN(Cc2ccccc2)CC1 | -79.8 |
| CC(O)(CN1CCC(O)CC1)c1cccc(C(F)(F)F)c1 (configuration not stated) | 56.04 |
| Cc1occc1CNc1ncccc1S(N)(=O)=O | -160.3 |
| Cc1ccc(CNC2CC3(CCN(CCO)CC3)c3ccccc32)s1.O=C(O)C(F)(F)F.O=C(O)C(F)(F)F (configuration not stated) | 84.71 |
| Cc1cccc(CN2CCC(NS(C)(=O)=O)CC2)n1 | -83.22 |
| Cc1nc2ccccc2nc1CN1CCOC(Cn2cccn2)C1 (configuration not stated) | -57.9 |
| Cc1nn(C)c(N2CCCN(C)CC2)c1CNC(=O)CC(C)(C)C | -44.23 |
| CCOCCN1CCN([C@@H]2c3ccccc3C3(CCNCC3)[C@H]2O)CC1 | -70.37 |
| NS(=O)(=O)c1cnn(CCC(=O)N(C2CCCCC2)C2CC2)c1 | -77.61 |
| COc1ccccc1N1CCC(CNC(=O)N(C)Cc2ccco2)C1 (configuration not stated) | -114.8 |
| Cc1nonc1OCCNC(=O)CCCc1ccc(Cl)cc1 | -154.2 |
| CN(C)c1nc2c(c(NCc3cc(O)ncn3)n1)CCCC2 | 89.31 |
| COc1cccc(CCC(=O)Nc2cnc3c(c2)c(C)nn3C)c1OC | -140.4 |
| CCc1cnc(N)nc1NCCCn1cc(Cl)cn1 | 84.03 |
| COCCN1CCN(CC(O)c2ccc(C(F)(F)F)cc2)CC1 (configuration not stated) | 6.899 |
| OCCNc1nc(NCc2cccnc2)nc2nccnc12 | -78.22 |
| O=C(NC1CC1)N1CCc2ncc(CN3CCOCC3)n2CC1.O=C(O)C(F)(F)F | -16.42 |
| CN(C)C(=O)CN1CCC2(CC1)COc1ccccc1S(=O)(=O)N(C)C2.O=C(O)C(F)(F)F | -44.68 |
| Cc1ccc2c(c1)C(NC(=O)N(C)C)CC21CCN(C)CC1.O=C(O)C(F)(F)F (configuration not stated) | -16.75 |
| Clc1cccc(CNC2CCN(CCc3ccncc3)CC2)c1 | 91.89 |
| CCN(C)S(=O)(=O)NCC1CCN(Cc2ccccc2F)C1 (configuration not stated) | 42.63 |

| Compound | Percent Effect [%] |
| --- | --- |
| O=C(CC1CCCO1)NCCCC(=O)Nc1ccc(Cl)cc1 (configuration not stated) | -29.37 |
| CN(C)[C@H]1CCCCN(Cc2ccccc2Cn2cccn2)C1 | 49.71 |
| COc1ccccc1C(O)Cn1cc(C(=O)NCc2ccco2)nn1 (configuration not stated) | -49.33 |
| CC(C)Cn1ncc(C(=O)NS(=O)(=O)c2ccccc2)c1C1CC1 | -129.8 |
| CC(=O)c1ccc(Nc2nc(N)nc3c2nc(C)n3C)cc1 | -204.1 |
| CC(C)CN1CCC2(CC1)CC(NS(C)(=O)=O)c1ccccc1O2.O=C(O)C(F)(F)F (configuration not stated) | -52.98 |
| Cn1nc(CO)c2c1CCN(c1ncnc3c1CCNC3)C2 | -81.19 |
| O=C1CC2(CCN(Cc3ccsc3)C2)CN1c1ccc2c(c1)OCO2 (configuration not stated) | -25.08 |
| COc1cc(N2C[C@H]3CCC[C@@H](CN(C)C4CC4)[C@H]3C2)ncn1.O=C(O)C(F)(F)F | -80.87 |
| O=C1CC(c2ccncc2)C2(CCN(Cc3cccnc3)CC2)N1 (configuration not stated) | -62.4 |
| CN(Cc1ccco1)Cc1cncc2c1CCN(S(C)(=O)=O)C2.Cl.Cl | -71.86 |
| CCN1CCC2(CC1)CC(Nc1ncccn1)CO2 (configuration not stated) | -15.58 |
| O=C(O)C(F)(F)F.c1ccc(N2CCCC3(CCN(Cc4cccs4)C3)C2)nc1 (configuration not stated) | 72.7 |
| Cc1ccc(C(=O)Cc2c(Cl)nc3n(C)c(=O)n(C)c(=O)n23)cc1 | -11.12 |
| CCN(CC)C(=O)c1nnsc1-c1ccc(C)cc1 | -12.06 |
| Cn1cncc1CNC1CC2(CCN(CC3CC3)CC2)c2ccccc21.O=C(O)C(F)(F)F.O=C(O)C(F)(F)F (configuration not stated) | -88.17 |
| Cc1nc(N(C)C)nc2c1COCC21CCN(C(=O)C2CC2)C1 (configuration not stated) | -124.4 |
| COCC1CC2(CCN(Cc3cccc(C#N)c3)CC2)CN1C(C)C.O=C(O)C(F)(F)F.O=C(O)C(F)(F)F (configuration not stated) | 72.4 |
| COc1cccc(CCC2CCCN(C(=O)c3ccccn3)C2)c1 (configuration not stated) | -27.65 |
| O=C(NCCNc1ccc(Br)cn1)c1ccc(O)cc1 | -25.48 |
| CC(NCC(=O)Nc1ccc(N2CCCCCC2)cc1)c1cccs1 (configuration not stated) | 21.94 |

From ChEMBL document CHEMBL3988442, “University of Dundee, Small-Polar-MMV Screening Library” (2021)
